Molecules are shown by their SMILES. Results filed as inconclusive are left out. Values without a mark were called inactive. Calls come from the whole dose curve; as a rule, active = well fitted activation curve with a large enough effect; inconclusive = small, poorly fitted or top-dose-only effect; inactive = flat fitted curve, though single readings scatter.

The nature of this experiment: qHTS for Inhibitors of Cell Surface uPA Generation: FP59 Counterscreen for Cherry-picked Compounds. Note: 0% is about no effect. The following applies: FP59 anthrax toxin cytotoxicity counterscreen, cells; series mostly up to 115 µM; activity (protection from FP59): at the top concentration. (In general: qHTS replaces the single test concentration by a dilution series.)
Regarding `N#Cc1cccc(NC(=O)Cn2cnc(S(=O)(=O)N3CCOCC3)c2)c1`, the “activity (protection from FP59)” value was -1.37%.

With `O=C(/C=C/c1ccc(O)c(O)c1)O[C@@H]1C[C@](O)(C(=O)O)C[C@@H](O)[C@H]1O`, the “activity (protection from FP59)” value is -1.31%.

On to `O=C(c1ccco1)N1CCN(c2ncccn2)CC1`, for which the “activity (protection from FP59)” value was -1.18%. Turning to `CC(C)Cn1cnc2c1c(=O)[nH]c(=O)n2Cc1ccccc1`, the “activity (protection from FP59)” value is -1.24%. As to `Cc1nc2ccccc2c2oc(C(=O)Nc3ccc4c(c3)OCCO4)cc12`, the “activity (protection from FP59)” value is -1.53%. Consider `Cc1ccc2[nH]c(CN3CCN(C)C(CCO)C3)c(C)c2c1` (stereo not given), for which the “activity (protection from FP59)” value is -1.44%.

For `CCOC(=O)Cn1c(=O)cc(C)c2cccc(C)c21`, the “activity (protection from FP59)” value was -1.08%. Take `COc1cccc(C(=O)NCC(c2ccco2)N2CCc3ccccc3C2)c1` (stereo not given): the “activity (protection from FP59)” value is -1.3%. For `COc1ccc(/C(C)=N/N2CCOCC2)c(O)c1`, the “activity (protection from FP59)” value was -1.43%. Turning to `Cc1nc(C(=O)N2CCC(n3nccc3NC(=O)Nc3ccccc3Cl)CC2)cs1`, the “activity (protection from FP59)” value was -1.37%.

Turning to `CC(C)(C)S(=O)(=O)N1C[C@H]2CC/C=C\C/C(c3ccccc3)=C\2[C@@H]1CCO`, the “activity (protection from FP59)” value was 0.45%. As for `COCCN(C(=O)c1ccccc1OC)c1nnc(C)s1`, the “activity (protection from FP59)” value was -1.25%. Next, `CCCCNC(=O)C1CCN(S(=O)(=O)c2c(C)noc2/C=C\c2ccc(OC)cc2)CC1`: -1.02%; `Cc1ccc(S(=O)(=O)Nc2nc(C)cc(N/N=C/c3ccc(O)cc3)n2)cc1`: 0.72%; `O=C(C[n+]1ccccc1)Nc1ccccc1C(F)(F)F`: -1.29%. With `CCCc1nn2c(=O)cc(CSCC(=O)Nc3ccccc3)nc2s1`, the “activity (protection from FP59)” value is -1.23%. For `CC1CC(C)CN(CCCNC(=O)CN2C(=O)CSc3ccc(S(=O)(=O)N4CCOCC4)cc32)C1` (stereo not given), the “activity (protection from FP59)” value was -0.379%. Take `COc1ccc(S(=O)(=O)N2CCN(Cc3ccccc3)CC2)c(C)c1`: the “activity (protection from FP59)” value was -0.699%. Regarding `CC(C(=O)Nc1nccs1)c1ccc([N+](=O)[O-])cc1` (stereo not given), the “activity (protection from FP59)” value is -1.23%. Next, `CC1(C)S[C@@H]2[C@H](NC(=O)C(C(=O)O)c3ccccc3)C(=O)N2[C@H]1C(=O)O` (stereo not given in full): -1.39%.

Take `COc1ccc(C(=O)c2sc(Nc3ccccc3)nc2N)cc1`: the “activity (protection from FP59)” value is -1.2%. Take `Cc1cc(OC(C)C(=O)NCc2ccccn2)c2c(C)cc(=O)oc2c1` (stereo not given): the “activity (protection from FP59)” value is -1.49%.

For `Cc1ccc(C(O)(COC(=O)C(C)C)COC(=O)C(C)C)c(O)c1`, the “activity (protection from FP59)” value was -0.296%. `CCOc1cc(/C=C(\C#N)C(=O)NCc2cccnc2)ccc1O`: the “activity (protection from FP59)” value was -1.4%. Take `Cc1ccccc1C(=O)Nc1ccccc1N1CCCCC1`: the “activity (protection from FP59)” value was -0.905%.

Take `NC(=O)CC(NC(=O)Cc1cccc2ccccc12)c1ccc(N2CCN(c3ccccc3)CC2)c([N+](=O)[O-])c1` (stereo not given): the “activity (protection from FP59)” value is -0.718%.

For the molecule `CCOC(=O)c1c(NC(=O)CC2SC(N)=NC2=O)sc2c1CCC(C)C2` (stereo not given), the “activity (protection from FP59)” value is 0.548%.

On to `CCCOc1ccc(CC2CCC(=O)NC2=O)cc1` (stereo not given), for which the “activity (protection from FP59)” value is -1.11%. Regarding `COc1ccccc1CNC(=O)CCCn1nc(C)c2c(C)n(-c3ccccc3)nc2c1=O`, the “activity (protection from FP59)” value was -1.42%. As to `COc1cccc(C2CC(c3ccc(C)cc3)n3ncnc3N2)c1` (stereo not given), the “activity (protection from FP59)” value is -0.0008%.

Consider `Cc1ccc(-n2cccc2C(=O)NS(=O)(=O)c2ccc(C)cc2)cc1`, for which the “activity (protection from FP59)” value is -1.27%. Consider `O=C(O)CCc1nn2c3ccccc3n(CC(=O)O)c2nc1=O`, for which the “activity (protection from FP59)” value was -1.31%. Turning to `CCc1cc(CC)c(/C=N/NC(N)=O)c(CC)c1`, the “activity (protection from FP59)” value is -1.38%. For `Cc1ccc(Cl)c(N/C=C/C(=O)c2ccccc2)c1` the value was -1.59%; for `CC(NC(=O)C1CCC(C(=O)NC(C)c2ccccc2)CC1)c1ccccc1` (stereo not given), -1.03%; for `Cn1nc(N2CCN(S(=O)(=O)c3ccccc3)CC2)c(=O)n(C)c1=O`, -1.3%. Turning to `O=C(NNC(=O)c1cccc(-n2cccc2)c1)c1ccc(F)cc1`, the “activity (protection from FP59)” value is -1.28%. For the molecule `CCC(C)C(NC(=O)c1ccccc1)C(=O)Nc1ccc(S(=O)(=O)Nc2cc(C)nc(C)n2)cc1` (stereo not given), the “activity (protection from FP59)” value was -1.41%. For `COc1cccc(NC(=O)c2nnn(CC(=O)Nc3cc(C)cc(C)c3)c2N)c1` the value was -1.39%. Next, `COCCOc1ccc(C(F)(F)F)cc1NC(=O)COC(=O)Cc1c[nH]c2ccccc12`: -1.38%.

Values taken from PubChem BioAssay AID720517 (National Center for Advancing Translational Sciences (NCATS), 2013).
